Here are results for 15 compounds from PubChem BioAssay (NCATS).

One test relates to CRL-7250. The test is described as follows: Cytotoxic Profiling of Annotated Libraries Using Quantitative High-Throughput Screening (AID 1296008). The note with it: Five cell lines viability, CellTiter-Glo ATP luminescence, 48-72 h; max response: stronger effect = lower value. The method in brief: (§1)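 Cells exposed to compounds for 48 or 72 hr at 37 degrees Celsius. Viability read as ATP-coupled luminescence with CellTiter-Glo after 10 min at room temperature.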

The next test has as its system HEK293. The description is as above. The note with it: Five cell lines viability, CellTiter-Glo ATP luminescence, 48-72 h; max response: stronger effect = lower value. The method in brief: as §1
The test system of test [1] is HaCat. Described as above. To be noted: Five cell lines viability, CellTiter-Glo ATP luminescence, 48-72 h; max response: stronger effect = lower value. The method in brief: as §1
A general note: ATP-based viability assays read luminescence as a measure of living cells.

Another test has as its system KB-3-1. The description is as above. To be noted: Five cell lines viability, CellTiter-Glo ATP luminescence, 48-72 h; max response: stronger effect = lower value. In a few lines:
as §1

The test system of a further test is NIH3T3. Described as above. The note with it: Five cell lines viability, CellTiter-Glo ATP luminescence, 48-72 h; max response: stronger effect = lower value. In a few lines: as §1
Test [2] concerns HACAT. Description: qHTS assay to identify novel small-molecules to repurpose for Merkel cell carcinoma treatment (AID 1296009). To be noted: MCC and control cell lines, CellTiter-Glo viability, 72 h. In a few lines: (§2)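 CellTiter-Glo luminescence after 72 hr compound exposure at 37 degree celsius gave cell viability. Libraries NPC and MIPE were run as 8- and 11-point dose responses; RLUs normalized to DMSO (negative) and no-cell (cytotoxicity) controls.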
In general terms: In qHTS, concentration-response curves come from the screen itself.

A further test has as its system HEK293T. The test is described as above. The note with it: MCC and control cell lines, CellTiter-Glo viability, 72 h; at 44.8 µM (top of the series) unless noted. In a few lines:
as §2

Another test relates to MCC-13. The description is as above. To be noted: MCC and control cell lines, CellTiter-Glo viability, 72 h; series mostly up to 46 µM. In a few lines: as §2
Another test relates to MCC-26. The description is as above. The note with it: MCC and control cell lines, CellTiter-Glo viability, 72 h; series mostly up to 46 µM. In a few lines:
as §2

The test system of a further test is MKL-1. The test is described as above. The note with it: MCC and control cell lines, CellTiter-Glo viability, 72 h; series mostly up to 46 µM. The method in brief: as §2
The mark [3] stands for this setting: at 44.8 µM (top of the series) unless noted.

The structures appear in SMILES notation. Several values for one entry are separate records, joined by “and”; a condition that tells them apart may be missing. Equal values may be shown once. Results filed as inconclusive are left out. Some structures have more than one record in an assay (separate samples or runs), and their calls can disagree. Unmarked numbers belong to inactive results. Activity calls are given as the source filed them. The call rests on the fitted dose curve; in most records, active means well fitted inhibition curve with a large enough effect; inconclusive means small, poorly fitted or top-dose-only effect; inactive means flat fitted curve, though single readings scatter.
Further: nearly all actives have a fitted effect of over 60% in size.
On the % scale 0 is the no-effect control and ±100 the full control effect; potency means the concentration at half of the fitted maximal effect.

For the compound `C[C@H](CCC(=O)O)[C@H]1CC[C@H]2[C@@H]3C(=O)C[C@@H]4CC(=O)CC[C@]4(C)[C@H]3CC(=O)[C@]12C`, the max response was -5.31% in the test with CRL-7250, -9.72% in the test on KB-3-1 and -5.45% with NIH3T3. In addition, the outcome in the test on HEK293, with HaCat [1], in the test with HACAT [2] (setting [3]) and in the test on HEK293T was inactive. The Potency result in the test with MCC-13, in the test with MCC-26 and in the test on MKL-1 was “inactive” throughout.
`CC(O)(P(=O)(O)O)P(=O)(O)O`: the max response is 0.923% with CRL-7250, 0.618% in the test on KB-3-1 and 0.0838% in the test with NIH3T3. Further, the compound was classed as inactive in the test with HEK293, in the test with HaCat [1], in the test on HACAT [2] (setting [3]) and in the test with HEK293T. Further, the Potency result in the test with MCC-13, in the test with MCC-26 and in the test with MKL-1 was “inactive” throughout.
Consider `OC[C@H]1O[C@H](O[C@]2(CCl)O[C@H](CCl)[C@@H](O)[C@@H]2O)[C@H](O)[C@@H](O)[C@H]1Cl`, for which the outcome with CRL-7250, in the test with HEK293, in the test with KB-3-1, in the test on NIH3T3 and in the test with HEK293T was inactive. Also, the max response was -9.55% in the test with HEK293; -7.79% and -6.26% with HaCat [1]; -17.4% in the test with NIH3T3. The Potency entry in the test on MCC-13, in the test on MCC-26 and with MKL-1 was “inactive” each time.
With `CN(C)CCOc1ccccc1Cc1ccccc1`, the outcome in the test on CRL-7250, with HaCat [1] and with HACAT [2] (setting [3]) was inactive. Also, the max response in the test with HEK293 was -12.7%; in the test with KB-3-1, -14.6%; in the test with NIH3T3, -2.31%. The Potency entry in the test with MCC-13, in the test on MCC-26 and in the test with MKL-1 was “inactive” in each case.
On to `Cc1nc2n(c(=O)c1CCN1CCC(c3noc4cc(F)ccc34)CC1)CCC[C@H]2O`, for which the max response in the test on CRL-7250 was -3.73%; in the test on HEK293, -1.89%; in the test on KB-3-1, -12.7% and -2.14%; with NIH3T3, 1.23%. Also, the compound was classed as inactive in the test with CRL-7250, in the test on HEK293, in the test on HaCat [1], in the test on NIH3T3, in the test with HACAT [2] (at 17.4 µM (top of the series)) and with HACAT [2] (at 44.8 µM (top of the series)). For the same compound, in the test with HEK293T, the call was inactive. Further, the Potency result in the test on MCC-13, in the test on MCC-26 and in the test with MKL-1 was “inactive” each time.
As for `CN1CCC[C@@H]1c1cccnc1`, the max response in the test with CRL-7250 was -7.79%; with HEK293, -4.75%; in the test on KB-3-1, -0.673%; with NIH3T3, 0.585%. The call in the test with HaCat [1] and with HACAT [2] (setting [3]) was inactive. Besides, the Potency entry with MCC-13, in the test on MCC-26 and in the test on MKL-1 was “inactive” throughout.
Take `Cc1onc(-c2c(Cl)cccc2Cl)c1C(=O)N[C@@H]1C(=O)N2[C@@H]1SC(C)(C)[C@@H]2C(=O)O`: the max response is -3.36% and -1.59% in the test on CRL-7250; -5.63% with HEK293; -4.29% in the test with HaCat [1]; -7.64% and 7.08% with KB-3-1; -14.9% and -2.17% with NIH3T3. In addition, the result in the test on HEK293 and with HEK293T was inactive. Also, the Potency result in the test on MCC-13, with MCC-26 and in the test with MKL-1 was “inactive” in each case.
Regarding `CC(=O)N(O)CCCCCNC(=O)CCC(=O)N(O)CCCCCNC(=O)CCC(=O)N(O)CCCCCN`, the Potency was 2.99 µM (active) with CRL-7250; 52.4 nM (active) and 9.44 µM (active) in the test on HEK293; 1.32 µM (active) in the test with HaCat [1]; 3.35 µM (active) in the test with MKL-1. For the same compound, the values for the max response in the test on HaCat [1] and in the test with KB-3-1 were -20.9% and 1.85%, respectively.
Consider `COC(=O)[C@@H]1CC2=CC(=O)CC[C@]2(C)[C@@]23O[C@@H]2C[C@@]2(C)[C@@H](CC[C@@]24CCC(=O)O4)[C@H]13`, for which the max response with CRL-7250 is -2.8%; in the test on HEK293 it was 3.69%; in the test on KB-3-1 it was -7.46%. Besides, the result in the test with HaCat [1], with NIH3T3 and in the test with HACAT [2] (setting [3]) was inactive. Moreover, the Potency result in the test on MCC-13, in the test on MCC-26 and in the test with MKL-1 was “inactive” each time.
Consider `CN1CCN(C(c2ccccc2)c2ccccc2)CC1`, for which the max response with CRL-7250 was 1.17% and 3.11%; with HEK293, -9.52%; in the test on HaCat [1] it was -15.7%; with KB-3-1, -11.4% and 1.83%; in the test with NIH3T3 it was 3.7%. Besides, the result in the test on HaCat [1], with NIH3T3 and in the test with HACAT [2] (setting [3]) was inactive. Further, the Potency entry in the test on MCC-13, in the test on MCC-26 and with MKL-1 was “inactive” in each case.
For the compound `CCCCS(=O)(=O)N[C@@H](Cc1ccc(OCCCCC2CCNCC2)cc1)C(=O)O`, the max response is -2.86% and 2.79% with CRL-7250; -5.53% and -1.56% in the test on HEK293; -0.76% in the test on HaCat [1]; -7.62% with KB-3-1; -1.76% with NIH3T3. Further, the compound was classed as inactive in the test with HaCat [1], in the test on KB-3-1, in the test on NIH3T3 and with HACAT [2] (setting [3]). Also, the Potency entry with MCC-13, in the test on MCC-26 and in the test with MKL-1 was “inactive” throughout.
As for `NC(CS)C(=O)O` (centres undefined), the result in the test on CRL-7250, with HaCat [1] and in the test on HACAT [2] (setting [3]) was inactive. In addition, the max response in the test with HEK293 was -10%; in the test on KB-3-1 it was -0.484%; in the test with NIH3T3 it was -3.73%. Besides, the Potency entry with MCC-13, in the test on MCC-26 and with MKL-1 was “inactive” throughout.
Consider `COc1c2occc2c(OC)c2c(=O)cc(C)oc12`, for which the compound was classed as inactive with CRL-7250, in the test with HaCat [1] and with HACAT [2] (setting [3]). Moreover, the max response is -0.27% in the test with HEK293, 9.91% in the test with KB-3-1 and -9.5% with NIH3T3. The Potency result with MCC-13, in the test with MCC-26 and in the test on MKL-1 was “inactive” each time.
In the case of `COC(=O)CCc1ccc(OCC(O)CNC(C)C)cc1` (centres undefined), the max response was -4.17% and 4.01% with CRL-7250; 1.57% and 1.48% in the test on HEK293; -0.177% with HaCat [1]; 4.51% and -9.53% in the test on KB-3-1; 1.54% and 3.52% in the test with NIH3T3. In addition, the result in the test on HaCat [1] and in the test on HACAT [2] (setting [3]) was inactive. For the same compound, the Potency result with MCC-13, with MCC-26 and in the test on MKL-1 was “inactive” in each case.
As for `Cc1c(C(C)C)c(=O)n(-c2ccccc2)n1C`, the max response in the test on CRL-7250 is 0.671%; in the test on KB-3-1 it was -0.49%; with NIH3T3, 0.732%. In addition, the outcome in the test with HEK293, with HaCat [1], with HACAT [2] (setting [3]) and in the test with HEK293T was inactive. For the same compound, the Potency result with MCC-13, in the test on MCC-26 and in the test on MKL-1 was “inactive” throughout.
